Source: PubChem BioAssay (NCI)
The panel holds about 79,000 compounds, 15% with a hit somewhere; the sample as a whole holds those more often. Rule as the data show it: active = growth inhibition above about 70%; inactive = the rest.

Tests used:
[1] = NCI Yeast Anticancer Drug Screen. Data for the rad50 strain (AID 155);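 also: 0% = growth of vehicle-only cultures of the same strain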; settings: S. cerevisiae rad50 strain growth inhibition; at 50.0 µM; hits give high values
How it was run: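 Relative growth inhibition (compound vs vehicle) was measured in yeast with a defined repair-gene alteration.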

[2] = NCI Yeast Anticancer Drug Screen. Data for the mec2-1 strain (AID 157); settings: S. cerevisiae mec2-1 strain, at 50.0 µM, hits give high values
How it was run: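 Test agents were screened against the mec2-1 yeast strain, with defined DNA repair or cell cycle alteration. Growth was scored as inhibition against vehicle-only controls.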

[3] = NCI Yeast Anticancer Drug Screen. Data for the sgs1 mgt1 strain (AID 161);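 also: 0% = growth of cultures given vehicle only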; settings: S. cerevisiae sgs1 mgt1 strain, at 50.0 µM, hits give high values
How it was run: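 Mutant yeast exposed to compound; growth scored against vehicle-only wells.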

[4] = NCI Yeast Anticancer Drug Screen. Data for the cln2 rad14 strain (AID 165);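 also: 0% = growth equal to vehicle treated cultures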; settings: S. cerevisiae cln2 rad14 strain, at 50.0 µM, hits give high values
How it was run: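 Growth of compound-exposed yeast (cln2 rad14 genotype) measured and expressed as inhibition relative to vehicle.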

[5] = NCI Yeast Anticancer Drug Screen. Data for the bub3 strain (AID 167); settings: S. cerevisiae bub3 mutant strain, at 50.0 µM, hits give high values
How it was run: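 Screening used yeast with an engineered genetic alteration affecting cell cycle control. Compound-exposed cultures were compared with vehicle cultures, and reduced growth was taken as inhibition.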

[6] = NCI Yeast Anticancer Drug Screen. Data for the mlh1 rad18 strain (AID 175); settings: S. cerevisiae mlh1 rad18 strain growth inhibition; at 50.0 µM; hits give high values
How it was run: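 In this whole-cell yeast screen, a strain with altered DNA damage repair is challenged with compound, and its growth is measured against matched vehicle-treated controls.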

Measured: growth inhibition

Cn1c(N)c(-n2[nH]c(=O)n(-c3ccccc3)c2=O)c(=O)n(C)c1=O
inactive: [1] -20.6% | [2] 15.3% | [3] -3.25% | [4] -14.8% | [5] 14.6% | [6] 18.1%

O=C1c2ccc(=O)[nH]c2C(=O)C2CC3=C(CCCC3)CC12 (configuration not stated)
inactive: [1] 20.4% | [2] 24.6% | [3] 59.5% | [4] -71.1% | [5] 42.5% | [6] 44.5%

Nc1ccc(S(=O)(=O)NCCS(=O)(=O)O)cc1
inactive: [1] 3.45% | [2] 4.25% | [3] -36.8% | [4] -29.3% | [5] -16.2% | [6] -3.75%

CC1=C(C#N)C(C#N)(C#N)C(NN(C)C)C1 (configuration not stated)
inactive: [1] 8.3% | [2] 20.9% | [3] 1.5% | [4] -8.6% | [5] -15.9% | [6] -40%

CC(=O)[C@@]1(c2ccccc2)N(C(=O)c2ccccc2)[C@@]1(C)C(=O)c1ccccc1
inactive: [1] 22.1% | [2] 2.25% | [3] 14.4% | [4] 53.1% | [5] 3.85% | [6] -0.75%

CC(C)N(CC(=O)NC(=O)c1ccccc1)C(C)C
inactive: [1] -2.85% | [2] -6.45% | [3] -3.55% | [4] -32.9% | [5] 0.05% | [6] -2.6%

CCCCCCCOC(C)=O
inactive: [1] 14.8% | [2] -11.8% | [3] 11.3% | [4] -16.2% | [5] -3% | [6] 21.6%

O=C1O/C(=C/c2ccc(O)cc2)c2ccccc21
inactive: [1] 0.9% | [2] -26.9% | [3] -4.1% | [4] -15.1% | [5] 6.9% | [6] -11.4%

Cc1[nH]c(-c2ccccc2)c2nc(N(C)C)oc(=O)c12
inactive: [1] -11.4% | [2] 29.3% | [3] 17.4% | [4] 10.5% | [5] 34.1% | [6] -5.25%

O=C1NC(=S)N/C1=C\c1cccs1
inactive: [1] -20.6% | [2] -7.25% | [3] 15.4% | [4] -19.9% | [5] -7.35% | [6] -44.6%

CC(=O)c1cccc(C(C)=O)n1
inactive: [1] -24.2% | [2] -36.1% | [3] -35.9% | [4] 18.1% | [5] -19.8% | [6] 9.6%

C=C1C(=O)OC2(CCCCC)CCCCC12 (configuration not stated)
inactive: [1] 1.95% | [2] 4.1% | [3] -11.2% | [4] -9.9% | [5] 0.5% | [6] -10.5%

CCN(CC)CCOC(=O)c1ccc(N=Nc2cc(NC(C)=O)ccc2O)cc1
inactive: [1] 3.35% | [2] -3.7% | [3] -0.7% | [4] 4.15% | [5] 2.35% | [6] 5.05%

ON=C1CCN(c2ccccc2)CC1
inactive: [1] 10.3% | [2] -30.5% | [3] -10.4% | [4] -44.1% | [5] 1.6% | [6] -18.4%

CC1CCc2nc(N)nc(CC3CC(=O)NC(=O)C3)c2C1 (configuration not stated)
inactive: [1] -2.75% | [2] -5.65% | [3] -8.7% | [4] -45.5% | [5] -12.8% | [6] -3.2%

C=C(C)C(=O)O[C@H]1C[C@@]23O[C@@H]2CCC(=C[C@H]2OC(=O)C(=C)[C@H]12)COC3O (some centres not stated)
inactive: [1] 16.8% | [2] -12.6% | [3] 14.8% | [4] 9.45% | [5] 7.7% | [6] -22.8%

Cn1c(=O)c2c(ncn2CCNCC(O)c2cc(C(C)(C)C)c(O)c(C(C)(C)C)c2)n(C)c1=O (configuration not stated)
inactive: [1] 31.2% | [2] 6.35% | [3] 19% | [4] 16.8% | [5] -3.2% | [6] 11.2%

c1ccc(C[n+]2ccc3c(c2)CCCC3)cc1
inactive: [1] -1% | [2] -13.2% | [3] 27.8% | [4] 17.3% | [5] 19.1% | [6] 6.4%

N=C(N)c1ccc(OCCOc2cccc(N)c2)cc1
inactive: [1] 3.35% | [2] -15.8% | [3] 11.2% | [4] -39% | [5] -5% | [6] 13.5%

CC(=O)N(C(C)=O)C(CS)C(=O)O (configuration not stated)
inactive: [1] 4.1% | [2] -11.8% | [3] 2.85% | [4] 14.8% | [5] 9.05% | [6] 2.6%

COC(OC)c1ccccc1CO
inactive: [1] -7.6% | [2] -28.5% | [3] -6.1% | [4] -41.5% | [5] 3.65% | [6] -14.8%

COc1c(C)c2nc3ccccc3[nH]c2c2c(=O)ccnc12
inactive: [1] -3.8% | [2] -29.6% | [3] -12.4% | [4] 14.8% | [5] -21.9% | [6] 46.1%

CS(=O)(=O)OCCC(O)COS(C)(=O)=O (configuration not stated)
inactive: [1] -7.55% | [2] -7.25% | [3] 9.45% | [4] -55% | [5] -12.5% | [6] 4.1%

CC1CC(C)(C)NC(c2ccccc2)O1 (configuration not stated)
inactive: [1] 1.75% | [2] -5% | [3] 1.3% | [4] 10.1% | [5] -14.4% | [6] 29.4%

CC(Sc1ccccc1)C(CO)(CO)[N+](=O)[O-] (configuration not stated)
inactive: [1] -15.1% | [2] 1.8% | [3] 28.4% | [4] 9.4% | [5] -14.6% | [6] 28.4%

Cc1csc(NNC(=O)Nc2ccccc2)n1
inactive: [1] 36.7% | [2] 14.2% | [3] -35.5% | [4] 18.4% | [5] -8.65% | [6] 7.5%

OCCN(CCO)CCCNc1ccnc2cc(Cl)ccc12
inactive: [1] -22.6% | [2] -2% | [3] -0.65% | [4] -39.9% | [5] -12.8% | [6] 5.2%

CCOC(=O)/C(O)=C/c1cc(=O)n(C)c2ccccc12
inactive: [1] -6.6% | [2] 10.7% | [3] -5.8% | [4] -21.8% | [5] -9.9% | [6] -17.4%

CC1=C2CCOC2=Nc2ccccc2O1
inactive: [1] 15.8% | [2] -6.3% | [3] 11.3% | [4] -1.8% | [5] -14.6% | [6] -6.2%

COC(=O)C1=C(\O)C[C@@]2(C)CC[C@@H](C(=O)OC)C2C/C=C\1C(=O)OC (some centres not stated)
inactive: [1] -4.75% | [2] -6.25% | [3] 0.05% | [4] 11.1% | [5] -8.6% | [6] 34.8%

Nc1ccccc1CN1C(=O)CCC1=O
inactive: [1] 0.25% | [2] -6.8% | [3] -12.4% | [4] -14.9% | [5] -10.1% | [6] -14.2%

CC(C)CCc1n[nH]c(=O)n1/N=C\c1ccccc1
inactive: [1] -4.25% | [2] -9.35% | [3] -0.05% | [4] -10.6% | [5] 19.1% | [6] 26.6%

O=C1c2cc3c(cc2C(=O)c2[nH]c(=O)ccc21)CCCC3
inactive: [1] 11.5% | [2] 25.9% | [3] 16% | [4] 0.85% | [5] 33.4% | [6] 35.6%

[O-][N+](O)=C1c2ccccc2-c2ccccc21
inactive: [1] 7.4% | [2] 2.95% | [3] 0.65% | [4] -21.4% | [5] 3.75% | [6] 11.1%

CN(C)CCSSCCN(C)C
inactive: [1] -7.55% | [2] -5.65% | [3] -13.6% | [4] -14.1% | [5] -2.55% | [6] -3.55%

C[N+](C)(C)C12CCCCCC1SC2 (configuration not stated)
inactive: [1] 15.6% | [2] 6.7% | [3] 9.55% | [4] -26.6% | [5] -16.1% | [6] 5.1%

CC(=O)COc1ccccc1-c1ccccc1
inactive: [1] 5.4% | [2] 8.55% | [3] 4.9% | [4] -34.8% | [5] 8.6% | [6] -14.7%

COc1ccc(CCNc2ncc([N+](=O)[O-])cc2N)cc1OC
inactive: [1] 5.15% | [2] -8.75% | [3] -10.8% | [4] -20.9% | [5] 6.25% | [6] 2.75%

CCCC(=O)N[C@H]1C2C3CC4C5CC(C42)C1(C)C53 (some centres not stated)
inactive: [1] -5.3% | [2] -17.4% | [3] 3.8% | [4] 10.3% | [5] 7.25% | [6] -17.2%

CN=C(c1ccccc1)N(O)c1ccccc1
inactive: [1] -16.1% | [2] -1.15% | [3] -8.15% | [4] -10.1% | [5] -1.65% | [6] 6.2%

C=C1C(=O)OC2C1CC(OC(C)=O)/C(C)=C/CCC1(C)OC21 (configuration not stated)
inactive: [1] -4.5% | [2] -35.3% | [3] 6% | [4] -6.25% | [5] -27.6% | [6] -68.2%

CCC(CC)C1OCC(O)CO1 (configuration not stated) (tested in a mixture with another compound)
inactive: [1] 20.4% | [2] 2.7% | [3] 10% | [4] 6.85% | [5] 22.1% | [6] 17.4%
